# High-throughput results (PubChem BioAssay)
# In the library only some 3% were active in any assay of this set; here they are far more common.
# SNCA expr inhib: reduces expression of the alpha-synuclein gene; Potency, µM (titrated, usually from 57.2 µM), for the others: at the highest dose activity change, negative = inhibition, most hits filed as inhibitors; HEK-293 SNCA-luciferase knock-in, luminescence, 24 h; AID 1671194; actives 0.17% (n = 140,000);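 further: potency means the concentration at half of the fitted maximal effect; plate controls were DMSO cells for no effect and cell-free wells for full effect; nearly all actives have a fitted effect of over 45% in size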
# IP6K1 inhibitor: blocks human inositol hexakisphosphate kinase 1; IP6K1 kinase, ADP-Glo luminescence, 2 h; active compounds read low; actives 0.81% (n = 140,000); activity change, % (series mostly up to about 58 µM); Q92551; in the data active means activity change below about -25%; further: on the % scale 0 is the no-effect control and ±100 the full control effect
#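 ADP-Glo luminescence measures ADP made by human IP6K1 during a 2 h RT reaction with ATP/IP6 (mix at 1.3 mM/130 uM); top library doses 57.5 and 19.1 uM final.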
# SNCA viab count: reduces viability of HEK-293 SNCA reporter cells; actives 0.12% (n = 150,000); HEK-293-SNCA-luc viability, GF-AFC fluorescence, 24 h; Potency, µM (doses to about 57.1 µM), for inactives: at the highest dose activity change, negative = cytotoxicity, usual class: cytotoxic;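 further: potency means the concentration at half of the fitted maximal effect; 0% = DMSO-treated cells and -100% = medium-only wells without cells; nearly all actives have a fitted effect of over 30% in size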
#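 Cytotoxicity counterscreen: after 24 h compound treatment of genome-edited SNCA-luciferase HEK-293 cells, live-cell protease substrate GF-AFC read by fluorescence after 30 min; activity scaled between DMSO (0%) and medium-only (-100%), curves Hill-fitted.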
# KDM5B inhibitor: KDM5B demethylase inhibition; AID 1347165; KDM5B demethylase, FDH-coupled NADH fluorescence (FDH is formaldehyde dehydrogenase); actives 2.6% (n = 220,000); Potency, µM (highest dose often 57.7 µM), hits mostly inhibitors; further: potency means the concentration at half of the fitted maximal effect; 0% is about no effect; nearly all actives have a fitted effect of over 70% in size
#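 KDM5BΔAP (200 nM final) in 50 mM HEPES pH 7.5, 0.01% Tween-20 was preincubated 10 min at RT with compound over a concentration range. Substrate mix (H3K4me3 12.5 µM, α-KG 25 µM, Fe²⁺, ascorbate, NAD⁺, FDH) was added, and NADH fluorescence change over 30 min gave dose-response curves.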
# Starred values were filed as active, the others as inactive; i = inactive; ? = inconclusive; · = not tested or not shown; [ ] = remark or other dose. Unless noted, the call rests on the fitted dose curve; in most records, active means well fitted curve in the direction sought with a large enough effect; inconclusive means small, poorly fitted or top-dose-only effect, or another doubt; inactive means no such curve, though single readings can be large; an effect the other way counts as inactive or inconclusive.
SMILES,SNCA expr inhib,IP6K1 inhibitor,SNCA viab count,KDM5B inhibitor
Cc1ccc2nc(C3CCCN(Cc4ccc(-c5cncnc5)cc4)C3)[nH]c(=O)c2c1 (stereo unspecified),3%,-5,3%,?
O=C(NC1CCCC1)c1cc(C2CC2)nc2onc(C3CCNCC3)c12,-13%,6,0%,79µM*
CCOCCNC(=O)C1CCCN(Cc2cccc(-c3ccccc3OC)c2)C1 (stereo unspecified),-2%,0,-8%,·
CN(c1ccccc1)c1cc(=O)c2ccnc(-c3cccnc3)c2o1,?,-22,-3%[87.6 µM],i
Cc1ccccc1-c1[nH]nc2ncc(-c3ccccc3F)nc12,91%[87.6 µM],11,-14%[87.6 µM],35µM*
COc1ccc(CCNC(=O)c2cc(-c3ccccc3F)nc3c2cnn3C)cc1,·,-1,·,·
CCc1nc2c(c(-c3ccc(Cl)cc3)n1)CCN(Cc1ccc(C#N)cc1)CC2,-2%,-2,-11%,?
Cc1ccc(/C=C/c2nc3ccccc3n2S(=O)(=O)c2ccc(Br)cc2)cc1,?,1,-8%,?
Cc1ccc(NC(=O)C2CC(=O)N(c3n[nH]c4cccc(F)c34)C2)cc1C (stereo unspecified),-15%,-15,1%,18µM*
CCn1nccc1C(=O)N1CCC(Nc2nccnc2OC)CC1,-16%,0,6%,28µM*
CNC(=O)C1CCCCN1Cc1ccc(-c2ccccc2OC)cc1 (stereo unspecified),·,8,·,·
CC(=O)N1CCCN(C(=O)c2cc(-c3cc(Cl)cc(Cl)c3)nc3c2cnn3C)CC1,·,3,·,·
O=C(Nc1ccccc1)c1ccc(Cn2ccn3nc4c(c3c2=O)CCCC4)cc1,9%,-5,-15%,22µM*
O=C(Nc1ccc(F)c(Cl)c1)c1cc2n(n1)CC(c1ccc3c(c1)OCO3)OC2 (stereo unspecified),-4%,1,-6%,32µM*
N#Cc1cccnc1-c1ccc(C(=O)N2CCC(NC(=O)c3ccc(Cl)nc3)CC2)cc1,-10%,3,3%[12.5 µM],·
Cc1nn(-c2ccccc2)c2c1C(C(C)C)N(C1CCN(C(=O)c3ccccc3)CC1)C2=O (stereo unspecified),·,8,·,·
N#Cc1cccc(CN2CC(N3CC(C(=O)NCc4ccccc4)CC3=O)C2)c1 (stereo unspecified),-23%,25,8%,·
CCn1cc(S(=O)(=O)N2CC(c3nc(CCOc4cccc(C)c4)no3)C2)cn1,-12%,18,1%,·
O=C(O)COc1ccc(-c2nccc3c2C(=O)N(Cc2cccc(C(F)(F)F)c2)CC(CNC(=O)c2cccc(Cl)c2)O3)cc1 (stereo unspecified),-27%,-11,2%,·
O=C(NCc1cccs1)c1cc(-c2cccc(C(F)(F)F)c2)c2nncn2n1,?,1,?,50µM*
O=c1cc(N2CCOCC2)oc2c(-c3cccnc3)nccc12,8%[87.6 µM],-8,6%[87.6 µM],40µM*
CC(C)c1nc2nccc(-c3cccs3)n2n1,13%,0,5%,25µM*
O=C(NCC1Cn2cccc2CN1Cc1ccccc1)c1n[nH]c2ccccc12 (stereo unspecified),103%,-15,-2%,14µM*
COc1ncccc1-c1nccc2c(=O)cc(N3CCOCC3)oc12,8%[87.6 µM],12,-6%[87.6 µM],40µM*
CN(C)C(=O)c1cc2c(s1)CCC(C(=O)N1CCN(c3ccccn3)CC1)C2 (stereo unspecified),-18%,8,9%,28µM*
SMILES,SNCA expr inhib,IP6K1 inhibitor,SNCA viab count,KDM5B inhibitor
c1cn(-c2ccc3ncsc3c2)c(-c2cc3n(n2)CCCNC3)n1,18%,-1,-18%,3.5µM*
COc1ccc(-c2ccc(C(=O)NCCc3ccc(F)cc3)c(Cl)c2)nn1,·,-6,·,·
Cc1nn(-c2ccc(C(C)(C)C)cc2)c(C)c1[C@@H]1C=C[C@@H](NC(=O)NCc2ccccc2)C1,36%[87.6 µM],13,?,32µM*
N#Cc1ccc(CN2CCC[C@H]2c2nc(-c3ccnc(N4CCOCC4)c3)no2)cc1,0%[87.6 µM],10,-14%[87.6 µM],35µM*
O=C(c1ccncc1)N1CCC2(CC1)CC(N(Cc1ccc(F)cc1)C1CC1)CCO2 (stereo unspecified),5%,1,-8%,32µM*
C[S+](=O)([O-])c1ccc(-c2cc(C(=O)NC3CCCC3)nn3cccc23)cc1,?,-10,-28%,·
COc1cc2c(cc1OC)C(C[C@H]1CN(C(=O)Cc3cccs3)CC[C@H]1CC(=O)O)=NCC2,-5%,7,8%,28µM*
CCN(CC)c1ccc(CNC(=O)c2cc3c(s2)CN(C(C)C)C3)cc1,?,16,0%,?
O=C(NCCc1ccccc1)c1cn2cc(-c3ccc(F)cc3)sc2n1,-8%,6,-2%,·
CCN1CCCC12Cc1ccccc1CN(C(=O)c1ccccc1)C2 (stereo unspecified),-18%,0,-16%,?
N#Cc1cccc(CN2CCC[C@H]2c2nc(-c3ccc(OC4CCCCC4)nc3)no2)c1,7%[87.6 µM],-2,-4%[87.6 µM],i
